The panel holds about 79,000 compounds, 15% with a hit somewhere; the sample as a whole holds those more often. Unmarked numbers belong to inactive results. Activity calls are given as the source filed them. Rule as the data show it: active = growth inhibition above about 70%; inactive = the rest.
How the values were obtained:
[1] = NCI Yeast Anticancer Drug Screen. Data for the rad50 strain (AID 155);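 also: 0% = growth of vehicle-only cultures of the same strain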; details: S. cerevisiae rad50 strain growth inhibition; at 50.0 µM; stronger effect = higher value
Method in brief: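 Yeast carrying a defined DNA repair defect were exposed to test compounds, and growth was compared with vehicle-treated controls to give percent inhibition.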

[2] = NCI Yeast Anticancer Drug Screen. Data for the mec2-1 strain (AID 157); details: S. cerevisiae mec2-1 strain, at 50.0 µM, stronger effect = higher value
Method in brief: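 Test agents were screened against the mec2-1 yeast strain, with defined DNA repair or cell cycle alteration. Growth was scored as inhibition against vehicle-only controls.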

[3] = NCI Yeast Anticancer Drug Screen. Data for the sgs1 mgt1 strain (AID 161);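 also: 0% = growth of cultures given vehicle only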; details: S. cerevisiae sgs1 mgt1 strain, at 50.0 µM, stronger effect = higher value
Method in brief: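 Test agents were incubated with a DNA-repair-mutant yeast strain. Growth was then read and compared against vehicle-treated controls.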

[4] = NCI Yeast Anticancer Drug Screen. Data for the cln2 rad14 strain (AID 165);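 also: 0% = growth equal to vehicle treated cultures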; details: S. cerevisiae cln2 rad14 strain, at 50.0 µM, stronger effect = higher value
Method in brief: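 Growth of compound-exposed yeast (cln2 rad14 genotype) measured and expressed as inhibition relative to vehicle.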

[5] = NCI Yeast Anticancer Drug Screen. Data for the bub3 strain (AID 167); details: S. cerevisiae bub3 mutant strain, at 50.0 µM, stronger effect = higher value
Method in brief: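 Compounds were applied to a genetically altered yeast strain carrying a cell-cycle control defect. Growth inhibition was scored against vehicle-treated controls.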

[6] = NCI Yeast Anticancer Drug Screen. Data for the mlh1 rad18 strain (AID 175); details: S. cerevisiae mlh1 rad18 strain growth inhibition; at 50.0 µM; stronger effect = higher value
Method in brief: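 In this whole-cell yeast screen, a strain with altered DNA damage repair is challenged with compound, and its growth is measured against matched vehicle-treated controls.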

| SMILES | growth inhibition [1] | growth inhibition [2] [%] | growth inhibition [3] [%] | growth inhibition [4] [%] | growth inhibition [5] [%] | growth inhibition [6] [%] |
| --- | --- | --- | --- | --- | --- | --- |
| O=C(CCCCCC(=O)N1CC(CCl)c2ccc([N+](=O)[O-])cc21)N1CC(CCl)c2ccc([N+](=O)[O-])cc21 (stereo unspecified) | -28.8% | -39.8 | -15.6 | -4.5 | -2.9 | -55.4 |
| CC1=CC(c2ccccc2)(c2ccccc2)c2ccccc21 | 0.1% | 3 | 5 | -19.1 | 1.7 | -17.4 |
| CC(C)(c1ccc(O)c([N+](=O)[O-])c1)c1ccc(O)c([N+](=O)[O-])c1 | -2.65% | -2.75 | -4.6 | -26.4 | -2.9 | 7.2 |
| OCc1ccccc1C1CSCSC1 | -7.2% | -29.1 | -37.5 | -30.9 | -21.4 | -12.2 |
| N#Cc1c(Cl)cccc1N1CCSCC1 | 1.75% | -20.8 | 15.3 | 18.2 | -0.9 | 0.1 |
| COC1OC(COS(C)(=O)=O)C2OC(C)(C)OC12 (stereo unspecified) | 11.6% | 1.85 | 3.55 | 11.6 | -9.3 | 21.9 |
| C=C1CN2CCc3c([nH]c4ccccc34)C2CC1CC(=O)N(C)C (stereo unspecified) | -33.5% | -26.7 | -24.4 | -1.15 | -32 | -9.65 |
| CC(=O)c1cccc(NC(=O)Nc2cccc(O)c2)c1 | 4.5% | 19.9 | -5.35 | 7 | 56.1 | -0.25 |
| CCC(c1ccc(O)cc1)c1cc2c(cc1OCC(=O)OC)OCO2 (stereo unspecified) | -5.1% | -9.3 | -4.65 | -6.75 | 0.65 | 10.2 |
| O=C(O)C(SSC(C(=O)O)(c1ccccc1)c1ccccc1)(c1ccccc1)c1ccccc1 | 71.8% (active) | 21.5 | 54.6 | 36 | 12 | 38 |
| C=CC(O)C(O)C=C (stereo unspecified) | 15.1% | -9 | 20.4 | 8.25 | 12.9 | 17.2 |
| CSS(=O)(=O)C(c1ccccc1)c1ccccc1 | -14.6% | 2.55 | -2.1 | -2.45 | 60.2 | -14.8 |
| Cc1ccc(S(=O)(=O)/C(C#N)=C\N2CCNC2=S)cc1 | -11.7% | -24.3 | -6.4 | 13.5 | 4.4 | -2.25 |
| CC(=O)OCC(C)(C(N)=O)c1ccccc1 (stereo unspecified) | -36.9% | -9.15 | -5.5 | -32 | -5.9 | 1.85 |
| CC(C)(C)c1ccc(-n2c3nc(=O)n(-c4ccccc4CO)c(=O)c-3cc3ccccc32)cc1 | -9.75% | -12.8 | -9.5 | -11.6 | -0.95 | 4.95 |
| CC1=C2CC[C@@]3(C)C(=CCC3O)C2(C)CCC1=O (stereo partly specified) | -1.3% | 11.9 | -7.5 | -34 | -8.9 | -7.6 |
| COC(=O)c1c[nH]c(C=O)c1C | 15.8% | -0.7 | -6.95 | -67.8 | 8.3 | 8.8 |
| CC(C)=CCCC(=O)C(c1nc2nnc(N)n2[nH]c1=O)c1nc2nnc(N)n2[nH]c1=O | 13.3% | 13.6 | -1.95 | 17.8 | 1.6 | -7.55 |
| CCOc1ccc(/C=C2\N=C(c3ccccc3)OC2=O)cc1OC | 8.5% | 12.5 | 4 | 0.75 | 5.85 | 2.4 |
| CCCCCC#CC(=O)OC | -14.8% | 1.45 | -17.4 | 9.95 | -2.2 | 2.75 |
| O=S(=O)(Oc1ccc(OS(=O)(=O)c2ccccc2)cc1)c1ccccc1 | -8.8% | 1 | -0.3 | 0.05 | 12.5 | 14.6 |

| SMILES | growth inhibition [1] | growth inhibition [2] [%] | growth inhibition [3] [%] | growth inhibition [4] [%] | growth inhibition [5] [%] | growth inhibition [6] [%] |
| --- | --- | --- | --- | --- | --- | --- |
| CCOC(=O)c1cnc2ccc(OC)cc2c1 | 0.7% | 0.7 | -6.35 | -76.6 | 35.5 | 18.3 |
| Cc1ccc(C(=O)N/N=C/c2ccccc2Cl)cc1 | -3.15% | 49.1 | 33.8 | -20.4 | 34.9 | 26.6 |
| O=C(O)c1ccc2c(c1C(=O)O)C(=O)OC2(c1ccc(O)cc1)c1ccc(O)cc1 | -14.8% | 11.7 | -21.6 | -21.8 | -10.9 | 4.85 |
| CCOC(=O)c1ccc(NCCCc2c(C)nc(N)[nH]c2=O)cc1 | 5.25% | 9.5 | -9.15 | -10.3 | 34.6 | -2.85 |
| COc1ccc2c(CCn3ccccc3=O)cccc2c1 | -13.3% | -8.5 | 7.55 | -13.9 | 44.9 | -11.2 |
| O=C1Nc2ccccc2C12CCNC2Cc1ccccc1 (stereo unspecified) | -17.2% | -12.2 | -11.8 | 19.8 | -8.55 | -21.4 |
| Cc1ccc(N=N/C(=N/NC(=O)c2ccccc2)c2ccc(N(CCC#N)CCC#N)cc2C)cc1 | 0.85% | 3.3 | -9.65 | -16.3 | -3.25 | -40 |
| CCOC(=O)CCCNc1cc(OC)cc2cccnc12 | -7.4% | -23.9 | -2.6 | -48.8 | 19.8 | -8.7 |
| CCN(CC)CC1CCCCCCCCCCC1=O (stereo unspecified) | -30.3% | -17.9 | -32.7 | 17.4 | -44 | -28.9 |
| NNCCSC1CCCCC1 | 8.9% | 22.1 | 15.3 | -63.1 | -17 | 2.8 |
| CN=S(=O)(OCCCCOS(=O)(=NC)c1ccc(C)cc1)c1ccc(C)cc1 (stereo unspecified) | 10.6% | -14.4 | -26.4 | -22.8 | -23.4 | -71.5 |
| COc1cc(/C=C/c2ccccn2)oc(=O)c1 | 5.2% | -6.7 | -2.05 | -14.3 | -12.1 | 7.9 |
| CC(=O)N1CCN(C=S)CC1 | -16.5% | -9.6 | -5.65 | 15.8 | -4.05 | -15.5 |
| O=C(Cl)/C=C/c1ccccc1 | 37.1% | 15.5 | 27.9 | -29.1 | 23.9 | 34.9 |
| O=C1C2C3C=CC(O3)C2C(=O)N1CCN1CCCCC1 (stereo unspecified) | -0.75% | -4.8 | -0.65 | 6.5 | -2.15 | -6.05 |
| CCCCCCCCCCCn1cnc2c(=S)nc[nH]c21 | 0.25% | 5.3 | -17.1 | 20.7 | -21.2 | -21.2 |
| CC1(c2nc3ccccc3s2)CCCO1 (stereo unspecified) | -6.1% | 23.8 | 7.6 | -13.7 | 7.55 | 8.4 |
| CCOC(=O)CSCCC(=O)OC | -1.3% | 3.1 | -0.8 | -5.5 | -0.05 | 1.35 |
| C=CC1CC[N-]CC1.[Cl][Cu][Cl] | 6.4% | -1.9 | 2.75 | -7.6 | -14.6 | 6.35 |
| COc1ccccc1NC(=O)C(CC(C(=O)Nc1ccccc1OC)/C(C)=N/Nc1ccc([N+](=O)[O-])cc1[N+](=O)[O-])/C(C)=N/Nc1ccc([N+](=O)[O-])cc1[N+](=O)[O-] (stereo unspecified) | 14.8% | 4.95 | 19.6 | 10.6 | 17.8 | 32.4 |

Source: PubChem BioAssay (NCI)
